Of roughly 7,900 targets only a part is listed; those with a hit were picked by preference. About 0.6% of all pairs of compound and target were hits.
Tests used:
Experiment in all cases: log2 fold change, soluble protein after heating vs DMSO (PISA); higher = thermal stabilisation; K562 cells, 10 uM, 30 min; active = over 0.2 and 3.5 SD of the protein, either way, in both replicates (recomputed)
YWHAB = YWHAB (UniProt P31946)
How it was run: (§1)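 K562 cells at 2×10^6 cells/mL were given 10 μM compound for 30 min. Aliquots then went through 3 min of heating across 48°C-58°C, were pooled, and were extracted in PBS with 0.5% NP-40 at 4°C, and the supernatant after 21,000xg for 90 min was quantified by TMTpro 16plex LC-MS/MS with channel sums equalised. Thermal stability relative to control samples, from duplicates, is given as log2 fold change.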

YWHAQ = YWHAQ (UniProt P27348)
How it was run: as §1

YWHAZ [1] = target: YWHAZ (UniProt E7ESK7)
How it was run: as §1

YWHAZ [2] = target: YWHAZ (UniProt P63104)
YWHAZ (UniProt P63104), sequence (P63104 whole entry, looked up): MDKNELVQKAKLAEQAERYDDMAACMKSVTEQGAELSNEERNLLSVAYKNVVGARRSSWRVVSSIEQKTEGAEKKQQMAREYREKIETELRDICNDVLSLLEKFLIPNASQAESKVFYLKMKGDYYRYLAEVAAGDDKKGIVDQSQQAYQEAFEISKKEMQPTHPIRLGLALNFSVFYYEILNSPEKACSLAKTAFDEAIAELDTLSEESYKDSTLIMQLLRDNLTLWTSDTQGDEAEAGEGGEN
How it was run: as §1

YY1 = YY1 (UniProt P25490)
How it was run: as §1

ZADH2 = ZADH2 (UniProt Q8N4Q0)
ZADH2, sequence (Q8N4Q0 whole entry, looked up): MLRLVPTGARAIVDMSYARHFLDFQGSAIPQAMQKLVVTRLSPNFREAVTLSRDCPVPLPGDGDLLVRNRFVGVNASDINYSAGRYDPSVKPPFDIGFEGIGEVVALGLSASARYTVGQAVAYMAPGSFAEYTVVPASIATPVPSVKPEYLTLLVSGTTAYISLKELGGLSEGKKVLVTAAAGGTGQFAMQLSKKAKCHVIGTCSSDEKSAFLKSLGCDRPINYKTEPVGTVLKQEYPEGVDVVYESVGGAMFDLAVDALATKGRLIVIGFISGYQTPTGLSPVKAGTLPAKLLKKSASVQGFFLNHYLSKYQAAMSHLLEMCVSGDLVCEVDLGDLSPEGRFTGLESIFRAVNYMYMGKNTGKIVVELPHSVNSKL
How it was run: as §1

ZBTB17 isoform 2 = ZBTB17 isoform 2 (UniProt Q13105)
How it was run: as §1

ZBTB21 = ZBTB21 (UniProt Q9ULJ3)
ZBTB21, sequence (Q9ULJ3 whole entry, looked up): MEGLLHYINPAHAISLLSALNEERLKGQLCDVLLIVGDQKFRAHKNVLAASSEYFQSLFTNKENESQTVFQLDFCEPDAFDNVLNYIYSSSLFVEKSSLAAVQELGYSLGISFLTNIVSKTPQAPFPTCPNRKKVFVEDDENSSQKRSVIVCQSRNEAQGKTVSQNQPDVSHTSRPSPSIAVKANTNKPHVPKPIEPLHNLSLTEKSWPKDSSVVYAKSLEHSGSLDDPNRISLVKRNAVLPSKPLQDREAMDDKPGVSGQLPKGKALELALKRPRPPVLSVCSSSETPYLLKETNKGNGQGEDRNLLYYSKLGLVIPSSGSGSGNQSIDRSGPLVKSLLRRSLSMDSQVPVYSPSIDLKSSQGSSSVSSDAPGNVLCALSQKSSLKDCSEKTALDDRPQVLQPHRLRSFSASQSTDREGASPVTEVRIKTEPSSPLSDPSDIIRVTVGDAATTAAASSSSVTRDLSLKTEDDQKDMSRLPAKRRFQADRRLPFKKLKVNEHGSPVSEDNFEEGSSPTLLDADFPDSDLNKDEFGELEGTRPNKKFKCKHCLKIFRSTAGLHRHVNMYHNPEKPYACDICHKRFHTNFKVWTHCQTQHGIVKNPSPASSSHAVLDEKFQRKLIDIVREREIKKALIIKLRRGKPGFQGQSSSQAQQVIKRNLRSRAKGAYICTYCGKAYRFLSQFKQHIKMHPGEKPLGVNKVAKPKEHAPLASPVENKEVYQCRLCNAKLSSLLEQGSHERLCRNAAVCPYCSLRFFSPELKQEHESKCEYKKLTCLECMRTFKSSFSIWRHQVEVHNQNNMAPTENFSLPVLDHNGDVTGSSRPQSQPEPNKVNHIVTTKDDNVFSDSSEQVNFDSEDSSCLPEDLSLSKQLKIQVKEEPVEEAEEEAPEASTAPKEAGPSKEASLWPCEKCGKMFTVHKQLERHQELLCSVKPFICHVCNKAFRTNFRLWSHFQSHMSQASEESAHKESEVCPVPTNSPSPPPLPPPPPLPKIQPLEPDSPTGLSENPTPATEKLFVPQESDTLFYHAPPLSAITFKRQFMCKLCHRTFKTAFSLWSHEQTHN
How it was run: as §1

ZC3H18 = ZC3H18 (UniProt Q86VM9)
ZC3H18, sequence (Q86VM9 whole entry, looked up): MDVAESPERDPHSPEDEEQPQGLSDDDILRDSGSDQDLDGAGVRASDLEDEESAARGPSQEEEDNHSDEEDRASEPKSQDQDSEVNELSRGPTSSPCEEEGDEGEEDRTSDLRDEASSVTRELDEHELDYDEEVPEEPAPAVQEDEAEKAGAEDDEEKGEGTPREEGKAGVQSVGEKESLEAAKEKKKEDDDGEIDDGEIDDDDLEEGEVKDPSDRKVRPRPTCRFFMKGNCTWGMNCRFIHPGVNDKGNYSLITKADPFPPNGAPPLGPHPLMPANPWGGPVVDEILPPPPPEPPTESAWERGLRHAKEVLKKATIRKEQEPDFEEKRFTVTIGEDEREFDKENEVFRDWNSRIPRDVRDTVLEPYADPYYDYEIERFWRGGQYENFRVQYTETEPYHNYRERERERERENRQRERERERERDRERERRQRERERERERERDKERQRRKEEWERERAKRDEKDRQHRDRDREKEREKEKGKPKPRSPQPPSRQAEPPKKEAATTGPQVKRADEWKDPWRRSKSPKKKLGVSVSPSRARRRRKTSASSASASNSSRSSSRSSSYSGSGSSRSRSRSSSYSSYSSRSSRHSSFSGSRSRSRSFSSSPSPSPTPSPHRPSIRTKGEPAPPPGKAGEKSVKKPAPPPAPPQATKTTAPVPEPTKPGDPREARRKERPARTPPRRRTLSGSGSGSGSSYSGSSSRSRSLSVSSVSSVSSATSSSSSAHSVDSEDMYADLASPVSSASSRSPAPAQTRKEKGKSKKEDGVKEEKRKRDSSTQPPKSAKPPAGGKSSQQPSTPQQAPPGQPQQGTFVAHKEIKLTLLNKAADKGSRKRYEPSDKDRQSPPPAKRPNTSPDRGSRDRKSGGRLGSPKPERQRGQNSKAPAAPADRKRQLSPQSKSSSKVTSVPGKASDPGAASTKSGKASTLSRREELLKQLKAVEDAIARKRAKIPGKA
How it was run: as §1

ZC3H8 = ZC3H8 (UniProt Q8N5P1)
How it was run: as §1

ZC3HC1 = ZC3HC1 (UniProt Q86WB0)
ZC3HC1, sequence (Q86WB0 whole entry, looked up): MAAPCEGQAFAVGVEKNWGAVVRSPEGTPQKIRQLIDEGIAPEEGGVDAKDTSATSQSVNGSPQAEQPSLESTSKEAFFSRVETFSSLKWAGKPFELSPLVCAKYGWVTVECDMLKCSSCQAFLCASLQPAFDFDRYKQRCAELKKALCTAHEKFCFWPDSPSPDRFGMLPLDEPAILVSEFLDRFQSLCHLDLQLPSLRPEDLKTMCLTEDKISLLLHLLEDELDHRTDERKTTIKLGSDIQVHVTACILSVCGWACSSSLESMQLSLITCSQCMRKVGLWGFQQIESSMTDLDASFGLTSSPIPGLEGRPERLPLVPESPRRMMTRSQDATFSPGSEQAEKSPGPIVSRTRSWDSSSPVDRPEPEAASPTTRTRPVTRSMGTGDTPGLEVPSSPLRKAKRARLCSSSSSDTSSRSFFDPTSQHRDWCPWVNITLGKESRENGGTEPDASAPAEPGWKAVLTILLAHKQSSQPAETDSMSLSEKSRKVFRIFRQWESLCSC
How it was run: as §1

ZCCHC9 = ZCCHC9 (UniProt Q8N567)
ZCCHC9, sequence (Q8N567 whole entry, looked up): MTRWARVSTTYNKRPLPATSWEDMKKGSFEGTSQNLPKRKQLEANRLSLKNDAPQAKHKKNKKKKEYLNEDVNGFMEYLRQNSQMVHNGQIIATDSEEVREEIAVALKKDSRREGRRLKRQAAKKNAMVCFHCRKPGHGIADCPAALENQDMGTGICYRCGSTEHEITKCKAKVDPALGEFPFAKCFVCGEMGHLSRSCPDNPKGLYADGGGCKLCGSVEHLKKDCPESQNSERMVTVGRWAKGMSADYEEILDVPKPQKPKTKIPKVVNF
How it was run: as §1

ZDHHC17 = ZDHHC17 (UniProt Q8IUH5)
How it was run: as §1

ZDHHC20 = ZDHHC20 (UniProt Q5W0Z9)
ZDHHC20, sequence (Q5W0Z9 whole entry, looked up): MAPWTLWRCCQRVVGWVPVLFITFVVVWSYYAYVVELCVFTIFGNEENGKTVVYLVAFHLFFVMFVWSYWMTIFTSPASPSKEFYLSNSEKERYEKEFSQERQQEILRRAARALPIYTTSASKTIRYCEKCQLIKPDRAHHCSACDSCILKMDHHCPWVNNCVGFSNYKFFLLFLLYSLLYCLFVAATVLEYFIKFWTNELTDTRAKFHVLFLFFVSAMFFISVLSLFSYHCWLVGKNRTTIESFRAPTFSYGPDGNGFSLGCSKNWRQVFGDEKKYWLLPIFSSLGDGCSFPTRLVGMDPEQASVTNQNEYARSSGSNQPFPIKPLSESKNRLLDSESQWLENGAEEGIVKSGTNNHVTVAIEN
How it was run: as §1

ZDHHC5 = ZDHHC5 (UniProt Q9C0B5)
How it was run: as §1

ZBTB43 = ZBTB43 (UniProt O43298)
How it was run: as §1

ZDHHC7 isoform 2 = ZDHHC7 isoform 2 (UniProt Q9NXF8)
ZDHHC7 isoform 2, sequence (Q9NXF8 whole entry, looked up, canonical isoform): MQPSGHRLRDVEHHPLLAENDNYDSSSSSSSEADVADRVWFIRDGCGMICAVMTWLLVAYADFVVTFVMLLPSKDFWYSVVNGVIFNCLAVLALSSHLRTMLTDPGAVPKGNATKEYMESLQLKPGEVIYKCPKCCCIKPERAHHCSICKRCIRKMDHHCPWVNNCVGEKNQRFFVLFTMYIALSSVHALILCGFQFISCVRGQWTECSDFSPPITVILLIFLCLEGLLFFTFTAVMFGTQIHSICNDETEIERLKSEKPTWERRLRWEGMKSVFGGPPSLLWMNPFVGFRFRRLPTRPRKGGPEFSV
How it was run: as §1

ZDHHC6 = ZDHHC6 (UniProt Q9H6R6)
ZDHHC6, sequence (Q9H6R6 whole entry, looked up): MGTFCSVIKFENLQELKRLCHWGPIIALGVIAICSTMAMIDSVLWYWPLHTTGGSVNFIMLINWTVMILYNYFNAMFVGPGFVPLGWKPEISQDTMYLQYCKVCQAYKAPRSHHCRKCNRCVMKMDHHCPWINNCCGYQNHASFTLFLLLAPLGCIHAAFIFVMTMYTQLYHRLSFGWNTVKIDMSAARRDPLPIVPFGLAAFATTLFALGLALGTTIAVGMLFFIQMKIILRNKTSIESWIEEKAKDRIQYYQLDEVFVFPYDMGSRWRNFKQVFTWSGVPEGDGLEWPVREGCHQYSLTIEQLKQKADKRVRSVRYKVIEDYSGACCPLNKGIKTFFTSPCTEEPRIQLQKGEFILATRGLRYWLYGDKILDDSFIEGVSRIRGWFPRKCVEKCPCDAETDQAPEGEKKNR
How it was run: as §1

ZDHHC8 isoform 3 = ZDHHC8 isoform 3 (UniProt Q9ULC8)
How it was run: as §1

Measured: log2 fold change

YWHAB, sequence (P31946 whole entry, looked up): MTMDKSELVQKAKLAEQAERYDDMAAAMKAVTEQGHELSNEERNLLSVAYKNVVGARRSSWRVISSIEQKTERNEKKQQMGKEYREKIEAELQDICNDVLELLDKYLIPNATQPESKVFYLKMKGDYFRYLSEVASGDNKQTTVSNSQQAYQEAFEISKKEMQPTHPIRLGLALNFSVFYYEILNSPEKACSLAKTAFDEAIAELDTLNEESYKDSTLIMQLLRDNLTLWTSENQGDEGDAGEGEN

COc1cc(Nc2ncc3c(n2)-c2ccc(Cl)cc2C(c2c(F)cccc2OC)=NC3)ccc1C(=O)O [alisertib]
inactive: YWHAB 0.012 | YWHAQ -0.001 | YWHAZ [1] -0.041 | YWHAZ [2] -0.028 | YY1 -0.062 | ZADH2 0.021 | ZBTB17 isoform 2 0.136 | ZBTB21 -0.154 | ZC3H18 -0.085 | ZC3H8 -0.082 | ZC3HC1 0.024 | ZCCHC9 -0.083 | ZDHHC17 -0.02 | ZDHHC20 -0.052 | ZDHHC5 -0.107

FC(F)(F)c1ccc(/C=C/c2nc(COc3ccc(CCCCn4ccnn4)cc3)co2)cc1 [mubritinib]
inactive: YWHAB 0.045 | YWHAQ 0.049 | YWHAZ [1] 0.11 | YWHAZ [2] 0.015 | YY1 -0.055 | ZBTB17 isoform 2 -0.131 | ZBTB21 0.003 | ZC3H18 -0.042 | ZC3H8 -0.102 | ZC3HC1 -0.049 | ZCCHC9 -0.087 | ZDHHC17 0.051 | ZDHHC20 0.03 | ZDHHC5 0.025
active: ZADH2 -0.294

O=C1c2ccccc2-c2n[nH]c3cccc1c23
inactive: YWHAB 0.001 | YWHAQ 0.089 | YWHAZ [1] 0.008 | YWHAZ [2] 0.045 | YY1 -0.07 | ZADH2 0.03 | ZBTB21 0.006 | ZBTB43 -0.161 | ZC3H18 -0.211 | ZC3H8 -0.001 | ZC3HC1 -0.032 | ZCCHC9 -0.009 | ZDHHC17 -0.021 | ZDHHC20 -0.044 | ZDHHC5 -0.054 | ZDHHC7 isoform 2 0.01

CC[C@H](C)[C@H](NC(=O)[C@H]([C@@H](C)CC)N(C)C(C)=O)C(=O)N[C@H](C(=O)N[C@@H](CC(C)C)C(=O)[C@@]1(C)CO1)[C@@H](C)O [epoxomicin]
inactive: YWHAB 0.018 | YWHAQ 0.111 | YWHAZ [1] -0.075 | YWHAZ [2] 0.041 | YY1 -0.003 | ZADH2 0.077 | ZBTB21 -0.168 | ZBTB43 -0.054 | ZC3H18 -0.059 | ZC3H8 -0.107 | ZC3HC1 0.1 | ZCCHC9 -0.303 | ZDHHC17 -0.044 | ZDHHC20 -0.102 | ZDHHC5 -0.083 | ZDHHC6 -0.052 | ZDHHC7 isoform 2 0.124 | ZDHHC8 isoform 3 -0.037

O=C1NC(=O)C(c2cnc3ccccn23)=C1c1cn2c3c(cc(F)cc13)CN(C(=O)N1CCCCC1)CC2
inactive: YWHAB -0.04 | YWHAQ -0.095 | YWHAZ [1] -0.239 | YWHAZ [2] -0.025 | YY1 -0.013 | ZADH2 -0.043 | ZBTB21 -0.226 | ZBTB43 0.196 | ZC3H18 0.03 | ZC3H8 0 | ZC3HC1 -0.132 | ZCCHC9 0.229 | ZDHHC17 0.043 | ZDHHC20 0.079 | ZDHHC5 -0.014 | ZDHHC6 0.089 | ZDHHC7 isoform 2 -0.021 | ZDHHC8 isoform 3 0.029

COC(=O)N[C@@H](C)CNc1nccc(-c2cn(C(C)C)nc2-c2cc(Cl)cc(NS(C)(=O)=O)c2F)n1 [encorafenib]
inactive: YWHAB -0.003 | YWHAQ -0.016 | YWHAZ [1] -0.156 | YWHAZ [2] -0.031 | YY1 0.066 | ZADH2 0.045 | ZBTB43 0.065 | ZC3H18 -0.03 | ZC3H8 -0.01 | ZC3HC1 0.05 | ZCCHC9 0.002 | ZDHHC17 -0.015 | ZDHHC20 -0.058 | ZDHHC5 -0.028 | ZDHHC6 0.006 | ZDHHC7 isoform 2 -0.043

COc1ccc(Cn2ccc3ccc(C(=O)NO)cc32)cc1
inactive: YWHAB -0.028 | YWHAQ 0.3 | YWHAZ [1] 0.006 | YWHAZ [2] -0.002 | YY1 0.069 | ZADH2 0.008 | ZBTB21 0.026 | ZBTB43 0.094 | ZC3H18 -0.009 | ZC3H8 -0.128 | ZC3HC1 0.13 | ZCCHC9 -0.05 | ZDHHC17 0.137 | ZDHHC20 -0.034 | ZDHHC5 -0.01 | ZDHHC7 isoform 2 -0.022 | ZDHHC8 isoform 3 0.07

O=C(Nc1nc2ccccc2n1CCN1CCOCC1)c1cccc([N+](=O)[O-])c1 [IRAK-1-4 Inhibitor I]
inactive: YWHAB 0.127 | YWHAQ 0.084 | YWHAZ [1] 0.005 | YWHAZ [2] 0.105 | YY1 -0.026 | ZADH2 0.036 | ZBTB21 0.006 | ZBTB43 -0.043 | ZC3H18 -0.036 | ZC3H8 -0.098 | ZC3HC1 -0.017 | ZCCHC9 -0.085 | ZDHHC17 -0.008 | ZDHHC20 -0.044 | ZDHHC5 -0.043 | ZDHHC7 isoform 2 0 | ZDHHC8 isoform 3 -0.049

Source: the supplement of paper PMC10849652
